Source: PubChem (several laboratories)
Lmaj promast: Leishmania major promastigote growth inhibition, primary screen | Leishmania major promastigotes, resazurin fluorescence viability | inhibition, % at 10 µM | 9% of 200,000 active; in the data active = inhibition above about 50%;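 also: promastigotes grown with compound for 44 hours at 28 °C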
KCC2 mod: KCC2 cotransporter modulators, thallium flux, primary screen, cell-based, HEK293 KCC2, FluoZin-2 fluorescence, MLSMR. Solute carrier family 12 member 5 (Homo sapiens), Q9H2X9. KCC2 cells, thallium flux FluoZin-2 fluorescence. B-score of Tl+ flux slope (higher = more flux/activation; lower = inhibition) at 10 µM. 2.2% of 190,000 active. AID 1456, 2008;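 active = thallium flux slope and its plate-corrected score both differing from the plate sample mean at a set confidence after two filtering rounds, in either direction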;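 also: slope of fluorescence scaled to starting intensity during 10 to 20 s after thallium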
Target sequence (Q9H2X9 whole entry, looked up): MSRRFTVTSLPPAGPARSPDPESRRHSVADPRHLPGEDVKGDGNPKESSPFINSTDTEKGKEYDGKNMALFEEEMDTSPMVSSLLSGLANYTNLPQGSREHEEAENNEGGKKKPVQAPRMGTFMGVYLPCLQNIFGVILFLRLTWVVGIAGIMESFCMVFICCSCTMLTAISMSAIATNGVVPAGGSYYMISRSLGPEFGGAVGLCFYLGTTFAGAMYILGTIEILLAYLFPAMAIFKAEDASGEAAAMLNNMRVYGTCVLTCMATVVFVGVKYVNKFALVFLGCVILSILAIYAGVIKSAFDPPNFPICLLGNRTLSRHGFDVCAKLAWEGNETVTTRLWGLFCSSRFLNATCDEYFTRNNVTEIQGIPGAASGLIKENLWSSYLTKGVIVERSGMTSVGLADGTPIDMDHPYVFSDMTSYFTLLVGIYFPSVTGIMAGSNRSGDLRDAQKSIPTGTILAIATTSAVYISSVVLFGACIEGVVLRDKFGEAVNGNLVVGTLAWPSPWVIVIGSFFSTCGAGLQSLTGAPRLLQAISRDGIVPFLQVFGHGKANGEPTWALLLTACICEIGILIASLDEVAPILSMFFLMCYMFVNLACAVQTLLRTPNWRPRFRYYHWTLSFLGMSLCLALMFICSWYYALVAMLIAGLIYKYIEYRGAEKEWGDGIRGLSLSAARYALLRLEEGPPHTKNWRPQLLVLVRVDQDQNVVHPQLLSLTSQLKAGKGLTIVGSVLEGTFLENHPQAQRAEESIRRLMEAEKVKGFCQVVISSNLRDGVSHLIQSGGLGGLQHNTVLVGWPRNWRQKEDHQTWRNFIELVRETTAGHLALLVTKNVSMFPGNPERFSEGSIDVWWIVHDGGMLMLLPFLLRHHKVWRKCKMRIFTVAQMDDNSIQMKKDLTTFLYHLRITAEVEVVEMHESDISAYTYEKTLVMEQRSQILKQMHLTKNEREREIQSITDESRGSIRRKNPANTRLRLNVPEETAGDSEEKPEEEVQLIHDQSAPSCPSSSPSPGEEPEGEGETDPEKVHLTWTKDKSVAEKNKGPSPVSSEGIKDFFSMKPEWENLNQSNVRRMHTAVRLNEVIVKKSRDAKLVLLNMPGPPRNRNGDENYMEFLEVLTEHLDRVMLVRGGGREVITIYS
WT yeast gro inh: growth inhibition of WT strain, primary screen, mitochondrial fusion inhibitor project, WT and mutant strains, chemical genetic; mitochondrial fusion phenotypic screen; inhibition, % at 10 µM; 2.1% of 190,000 active; AID 1362, 2008; in the data active = inhibition above about 58%; tested in S. cerevisiae
ROMK primary: ROMK potassium channel modulators, primary screen, cell-based, thallium flux, MLSMR library | AID 1918, 2009 | 2% of 130,000 active | Tet-inducible ROMK, thallium flux fluorescence; actives lie on both sides | B-score at 10 µM | ATP-sensitive inward rectifier potassium channel 1 (Homo sapiens), P48048;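 active = signal ratio slope over the read window, or its plate-corrected B-score, at least 3 SD from the plate mean, either direction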;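 also: B-score of the F/F0 ratio slope over 7 to 12 s after thallium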
m-calpain inh: inhibitors of pig calpain II, primary screen, biochemical, fluorogenic peptide substrate, 1536-well. purified calpain II, 30 min. inhibition, % at 16 µM. 0.37% of 220,000 active. AID 1236, 2008;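 active = inhibition above about 50%, limit read from the data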
KCC2 secondary: KCC2 modulators in sodium-free buffer, confirmation, cell-based, HEK293 KCC2, thallium flux, secondary assay | shares compounds with KCC2 mod | FluoZin2 fluorescence; active compounds read high | normalised thallium flux (F/F0 slope) at 10 µM | 15% of 3,700 active;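 active = thallium flux slope above the same plate's solvent-only control mean plus 3 SD; inconclusive = the two replicate wells disagree; inactive = no significant difference from solvent-only control wells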
KCC2 bumet counter: thallium flux persisting under bumetanide in KCC2 cells, confirmation, counter-screen for KCC2 modulator project, cell-based, HEK293 KCC2, FluoZin2, secondary assay 3 | normalized thallium flux at 10 µM | shares compounds with KCC2 mod | HEK293-KCC2 + bumetanide/ouabain; active compounds read high | AID 1714, 2009 | 49% of 3,700 active;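 active = thallium entry rate above the same plate's blocked-transporter control wells by more than 3 SD; inconclusive = the two repeat wells disagree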;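 also: raw slope of fluorescence over initial fluorescence between 10 and 20 s after thallium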
KCC2 sec2: KCC2 modulators without ouabain present, confirmation, cell-based, HEK293 KCC2, thallium flux, FluoZin2, secondary assay 2; shares compounds with KCC2 mod; thallium flux FluoZin2 fluorescence; actives lie on both sides; F/F0 rise rate, 10–20 s post-thallium; normalized thallium flux at 10 µM; 23% of 3,700 active;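 active = thallium flux slope more than 3 SD above or below the plate's solvent-only control mean, mostly below; inconclusive = the two repeat wells disagreed; inactive = no significant shift from solvent-only controls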;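 also: raw slope with 0.1% DMSO as baseline and bumetanide as block control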
HEK counter1: thallium flux modulation in parental HEK cells, confirmation, counter-screen for KCC2 modulator project, cell-based, counterscreen 1. shares compounds with KCC2 mod. thallium flux rate (normalised fluorescence) at 10 µM. HEK293 parental cells, thallium flux FluoZin2, ouabain; baseline-ratio fluorescence slope, 10–20 s after thallium. 46% of 3,700 active;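 active = thallium flux rate significantly above the same plate's solvent-only control wells, beyond their mean plus 3 SD; inconclusive = the two replicate wells gave conflicting results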
KCC2 ouabain: KCC2 inhibitors and activators, ouabain retest, confirmation, HEK-KCC2 cells. shares compounds with KCC2 mod. HEK293-KCC2, thallium flux FluoZin2 fluorescence; bidirectional: low = inhibitor, high = activator. raw Tl+ flux slope (below DMSO = inhibition, above = activation) at 10 µM. 48% of 3,700 active;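 active = thallium flux slope beyond 3 SD from same-plate DMSO control mean in most replicates, usually higher, sometimes lower; inconclusive = repeat tests gave conflicting results; inactive = no significant difference from controls in most replicates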;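 also: slope of initial-normalized fluorescence between seconds 10 and 20 after thallium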
HEK counter2: native HEK Tl+ uptake effects, second counter-screen – HEK cells, counterscreen 2, counter-screen for KCC2 modulator project, confirmation | 33% of 3,700 active | HEK293 parental, thallium flux FluoZin-2 fluorescence slope | shares compounds with KCC2 mod | thallium flux slope at 10 µM;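 active = thallium flux slope above the same plate's solvent-control mean plus 3 SD in both duplicate wells; inconclusive = duplicate wells that disagreed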;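 also: run without ouabain in cells lacking the KCC2 cotransporter; slope of fluorescence scaled to its starting value between 10 and 20 s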
Active calls of the source: *; ? = inconclusive; / = no result given. An excerpt weighted towards active compounds, which were near 12% of everything screened.

SMILES	Lmaj promast	KCC2 mod	WT yeast gro inh	ROMK primary	m-calpain inh	KCC2 secondary	KCC2 bumet counter	KCC2 sec2	HEK counter1	KCC2 ouabain	HEK counter2
O=C(Nc1ccccc1N1CCOCC1)c1cccnc1Cl	4.6	-0.67	5.0	0.137	-3.7	/	/	/	/	/	/
Cc1ccc(NC(=O)Nc2ccno2)cc1	/	-0.924	/	/	-5.3	/	/	/	/	/	/
CC(C)OC(=O)CSc1nnc(C2CCCCC2)n1N	/	-0.12	/	/	-8.3	/	/	/	/	/	/
Fc1ccccc1COc1ccc(Br)cc1CNCc1cccnc1	36.7	-1.28	37.4	0.045	33.0	/	/	/	/	/	/
CC/C(=N\NC(C)=O)c1ccc(OC(F)F)cc1	-1.2	-0.362	8.6	0.611	-17.7	/	/	/	/	/	/
Cc1[nH]c2ccccc2c1Cc1n[nH]c(=S)o1	-5.5	-3.36*	0.5	/	-38.5	0.00859	0.00615	0.022*	0.00674	0.0414*	0.00965
CCCCNC(=S)N/N=C/c1ccc(C)s1	48.7	4.01*	10.1	-0.937	41.3	?	0.0266*	0.0308	0.0122*	0.0208*	0.0144*
COC(=O)CNC(=S)NC(=O)c1ccc(C(C)(C)C)cc1	0.6	6.32*	21.0	-0.998	-20.2	0.00542	0.0146*	0.0323	0.0108*	?	?
CC(=O)N1CC2(NC(=O)c3ccccc3N2)c2ccccc21 (configuration not stated)	-8.8	0.0993	-10.0	/	-371.0	/	/	/	/	/	/
C/C(=N\NC(=O)c1cccc([N+](=O)[O-])c1)c1ccco1	/	12.4*	/	/	-7.9	0.00766	0.0246*	0.0378	0.0192*	0.0291*	0.0258*
COc1cc(C(=S)N2CCOCC2)ccc1OC(=O)Cc1ccc(F)cc1	-7.7	-4.81*	-0.1	-0.0473	-6.0	0.00891	0.00575	0.0285*	0.00742	0.0152*	0.0112
CC1CCN(C(=O)Nc2cccc(NC(=O)N3CCC(C)CC3)c2)CC1	-3.6	0.00285	13.8	/	-23.7	/	/	/	/	/	/
CCN(CC)CCCNC(=S)N(Cc1cccnc1)Cc1cc2cccc(C)c2[nH]c1=O	-0.2	1.73	0.0	-0.742	13.1	/	/	/	/	/	/
Cn1nnnc1SCC1=C(C(=O)O)N2C(=O)C(NC(=O)C3CC3c3ccccc3)C2SC1 (configuration not stated)	11.8	-5.42*	4.2	-1.06	11.4	0.00782	0.00504	0.0292	?	0.0186	0.0106
O=C(CCC(=O)Nc1cccc2ccccc12)N/N=C/c1ccco1	-1.9	0.328	-20.5	-0.756	-3.0	/	/	/	/	/	/
CC(C)(C)NC(=O)C(=O)NNC(=O)C12CC3CC(CC(C3)C1)C2	-1.8	5.92*	4.7	0.0424	-13.7	?	0.0452*	0.0364*	0.0286*	0.0384*	0.0232*
O=C(NC(=S)Nc1ccccc1[N+](=O)[O-])c1ccco1	7.2	25.4*	14.3	0.382	13.2	0.0171*	0.077*	0.0377	0.0321*	0.0645*	0.0161*
Nc1nc(SCC(=O)Nc2ccc(Cl)cn2)n[nH]1	-2.6	12.7*	-2.4	0.276	7.2	0.0107	0.00613	0.0312	0.0085	0.0184	0.0107
O=C(O)c1cc([N+](=O)[O-])ccc1NCc1ccccc1Cl	0.6	-4.53*	1.8	1.91	41.2	?	0.00558*	0.0225*	?	0.0115*	0.00992
CCCCC(CCC(=O)O)(C(=O)OCC)c1csc(Nc2ccc(C)cc2)n1 (configuration not stated)	11.8	-4.07*	-12.5	1.02	-49.4	0.00525	0.004	0.0249*	0.0056*	0.0125*	?
Cc1ccc(C2(CC(=O)Nc3nccs3)CCOC(C(C)C)C2)cc1 (configuration not stated)	40.4	-1.39	21.9	/	17.7	/	/	/	/	/	/
O=C(NNC(=O)c1csc(-c2cnccc2C(F)(F)F)n1)c1ccc(C(F)(F)F)cc1	/	5.88*	/	-0.843	-2.9	?	0.0409*	0.0276	0.013*	?	?
O=[N+]([O-])c1cccc(/C=N/NC2=NS(=O)(=O)c3ccccc32)c1	-5.2	-3.76*	-33.0	-0.0485	-1.7	0.01	?	0.0306	0.00727	0.02	0.00983
O=C(CSc1nc2ccccc2[nH]1)Nc1ccccc1F	13.4	-4.68*	-6.6	-1.11	21.5	0.00725	0.00391	0.0318	0.00735	0.0186	0.00996
Cc1nn(-c2ccc(F)cc2)c(Cl)c1/C=C(\CCC(=O)O)c1nc2ccccc2s1	-5.5	-9.41*	-4.2	/	11.0	?	?	0.0178*	0.00592*	0.00929*	?
SMILES	Lmaj promast	KCC2 mod	WT yeast gro inh	ROMK primary	m-calpain inh	KCC2 secondary	KCC2 bumet counter	KCC2 sec2	HEK counter1	KCC2 ouabain	HEK counter2
O=c1oc2ccccc2cc1-c1nc2c(s1)CCc1ccccc1-2	-3.4	0.00978	0.3	-0.0515	-73.5	/	/	/	/	/	/
O=C(CSc1ccc2nnc(-c3ccccn3)n2n1)Nc1nccs1	-4.6	1.27	-17.6	-0.735	-2.1	/	/	/	/	/	/
CCOC(=O)C1C(=O)N(C(=O)c2cncc(Br)c2)CC1c1ccccc1 (configuration not stated)	-1.1	/	2.5	/	-8.4	/	/	/	/	/	/
CCOC(=O)N1CCN(C(=O)CN(c2cccc(C)c2)S(=O)(=O)c2ccccc2)CC1	4.8	/	4.1	/	-11.1	/	/	/	/	/	/
COc1ccc(/C=C/c2noc(-c3ccccc3O)n2)cc1	-3.8	0.0466	22.6	/	-48.5	/	/	/	/	/	/
CC(C)(C)c1csc(NC(=O)c2ccc(Cl)s2)n1	23.2	2.51	43.8	/	25.6	/	/	/	/	/	/
